Results on 13 compounds are retold here after PubChem BioAssay.

Experiment in all cases: BK channel mutant inhibitors and activators – cell-based, U2OS BacMam, thallium flux, beta subunits, selectivity assay, profiling panel (AID 1259406);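 note: initial slope of Thallos dye fluorescence rise after thallium is added; log ratio against the mean of 0.3% DMSO vehicle wells on the same plate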
The subject of one test is F380Y. As to conditions: U2OS BacMam BK variants, at 30 µM.
The subject of a further test is F380Y/beta1. As to conditions: U2OS BacMam BK variants, at 30 µM.
The test system of a further test is F380Y/beta2Delta. Conditions: U2OS BacMam BK variants, at 30 µM.
In the next test the test system is F380Y/beta4. Conditions: U2OS BacMam BK variants, at 30 µM.
The target in test [1] is Calcium-activated potassium channel subunit alpha-1 (Homo sapiens) + Leucine-rich repeat-containing protein 26 (Homo sapiens) (UniProt Q12791+Q2I0M4). As to conditions: U2OS BacMam BK variants, F380Y/Slo1WT/gamma1, at 30 µM.
Calcium-activated potassium channel subunit alpha-1 (Homo sapiens) + Leucine-rich repeat-containing protein 26 (Homo sapiens), sequence (Q2I0M4 whole entry, looked up, one chain of several): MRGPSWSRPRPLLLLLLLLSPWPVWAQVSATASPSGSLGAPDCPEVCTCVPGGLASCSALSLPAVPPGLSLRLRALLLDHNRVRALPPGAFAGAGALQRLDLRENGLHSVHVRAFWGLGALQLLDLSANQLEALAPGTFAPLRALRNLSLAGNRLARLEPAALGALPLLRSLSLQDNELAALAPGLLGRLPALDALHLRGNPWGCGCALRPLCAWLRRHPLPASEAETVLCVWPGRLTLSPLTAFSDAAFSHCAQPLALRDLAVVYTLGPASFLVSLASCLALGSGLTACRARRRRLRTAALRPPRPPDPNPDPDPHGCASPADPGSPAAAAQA
For the next test, the system named is R275C. Conditions: U2OS BacMam BK variants, at 30 µM.
The subject of the next test is R275C/beta1. Conditions: U2OS BacMam BK variants, at 30 µM.
Another test relates to R275C/beta2Delta. Conditions: U2OS BacMam BK variants, at 30 µM.
In the next test the test system is R275C/beta4. Conditions: U2OS BacMam BK variants, at 30 µM.
The next test concerns R275C/Slo1WT/beta2. Conditions: U2OS BacMam BK variants, at 30 µM.

A number with no mark means an inactive call. Active and inactive are the calls of the source.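 Rule for the calls: active = thallium flux through the channel raised or lowered by more than 3 SD from vehicle-only wells, actives on both sides; inactive = the rest.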

`O=C(O)CCSc1ccc2ccccc2c1`: the log fold change Tl+ flux is -0.00784 in the test on F380Y; 0.0347 in the test with F380Y/beta1; -0.0447 in the test on F380Y/beta2Delta; 0.0271 in the test with F380Y/beta4; -0.000304 in test [1]; 0.0461 in the test with R275C. Besides, the log fold change Tl+ flux in the test on R275C/beta1 is 0.0425; with R275C/beta2Delta it was -0.00975; with R275C/beta4, -0.0121; with R275C/Slo1WT/beta2, 0.000781.

Take `O=C(Nc1ccc(OC(F)(F)F)cc1)OC1CN(C(c2ccccc2)c2ccccc2)C1`: the log fold change Tl+ flux is -0.0399 in the test with F380Y; -0.0331 in the test with F380Y/beta1; -0.0434 in the test on F380Y/beta2Delta; -0.154 (active) in the test with F380Y/beta4; -0.134 (active) in test [1]; -0.0449 in the test with R275C. For the same compound, the log fold change Tl+ flux in the test on R275C/beta1 is 0.0012; in the test on R275C/beta2Delta, -0.0123; in the test with R275C/beta4, 0.0956 (active); with R275C/Slo1WT/beta2 it was -0.0244.

On to `COC(=O)C(O)(c1ccc(NC(=O)c2ccc(Cl)c(Cl)c2)cc1)C(F)(F)F` (stereo not given), for which the log fold change Tl+ flux with F380Y was -0.0296; in the test on F380Y/beta1, 0.0948 (active); in the test with F380Y/beta2Delta, -0.0715; in the test with F380Y/beta4 it was 0.112 (active); in test [1], 0.0984; in the test with R275C, 0.0903 (active). Further, the log fold change Tl+ flux with R275C/beta1 is 0.216 (active); in the test with R275C/beta2Delta, 0.0948 (active); in the test on R275C/beta4, 0.263 (active); in the test on R275C/Slo1WT/beta2 it was 0.0206.

Take `CCOC(=O)Cn1c(=O)ccc2c(C)cc(C)nc21`: the log fold change Tl+ flux with F380Y was 0.0287; in the test on F380Y/beta1, -0.0128; in the test on F380Y/beta2Delta it was 0.0236; in the test on F380Y/beta4 it was -0.0078; in [1], 0.0102; in the test on R275C it was -0.00247. Further, the log fold change Tl+ flux with R275C/beta1 is -0.0331; with R275C/beta2Delta, 0.00136; in the test with R275C/beta4, 0.00241; with R275C/Slo1WT/beta2, -0.00135.

As for `Cc1ncc(CSc2nc(C(C)(C)C)cs2)c(CO)c1O`, the log fold change Tl+ flux with F380Y is -0.0128; in the test on F380Y/beta1, -0.0261; in the test on F380Y/beta2Delta it was -0.035; in the test on F380Y/beta4 it was -0.0366; in test [1] it was -0.0352; in the test on R275C, -0.0209. In addition, the log fold change Tl+ flux was -0.00193 with R275C/beta1, 0.0196 with R275C/beta2Delta, 0.00379 in the test on R275C/beta4 and -0.00882 in the test on R275C/Slo1WT/beta2.

`O=C1CCC(=O)N1c1ccc(S(=O)(=O)NCCCN2CCN(Cc3ccccc3)CC2)cc1`: the log fold change Tl+ flux was 0.0288 with F380Y; 0.0192 with F380Y/beta1; -0.00712 with F380Y/beta2Delta; -0.0181 in the test with F380Y/beta4; 0.0299 in test [1]; -0.0386 in the test with R275C. The log fold change Tl+ flux was 0.0158 with R275C/beta1, -0.00414 in the test with R275C/beta2Delta, -0.00195 in the test on R275C/beta4 and -0.018 in the test on R275C/Slo1WT/beta2.

With `Oc1c(Cl)cc(Cl)cc1C=Nc1nccs1`, the log fold change Tl+ flux in the test with F380Y was 0.115 (active); in the test with F380Y/beta1, 0.153 (active); with F380Y/beta2Delta, 0.108 (active); in the test with F380Y/beta4, 0.105 (active); in test [1], 0.0431; with R275C it was -0.0362. Besides, the log fold change Tl+ flux in the test on R275C/beta1 is 0.112 (active); in the test on R275C/beta2Delta, 0.0936 (active); with R275C/beta4, 0.0731; in the test on R275C/Slo1WT/beta2 it was 0.0241.

Consider `NC(=NNC(=O)c1cccnc1)c1ccncc1`, for which the log fold change Tl+ flux is 0.0309 in the test on F380Y; -0.00892 in the test with F380Y/beta1; 0.0142 with F380Y/beta2Delta; 0.00925 in the test with F380Y/beta4; -0.00474 in test [1]; -0.039 in the test with R275C. For the same compound, the log fold change Tl+ flux with R275C/beta1 is 0.0056; in the test on R275C/beta2Delta it was 0.00736; in the test on R275C/beta4 it was 0.00943; in the test with R275C/Slo1WT/beta2, -0.0381.

Regarding `CSc1cc(C(C)(C)C)[nH]n1`, the log fold change Tl+ flux in the test with F380Y is -0.125 (active); in the test with F380Y/beta1, -0.0178; in the test on F380Y/beta2Delta, -0.218 (active); in the test on F380Y/beta4 it was -0.423 (active); in test [1], 0.0568; in the test on R275C, 0.0547. For the same compound, the log fold change Tl+ flux is 0.173 (active) with R275C/beta1, -0.014 in the test on R275C/beta2Delta, 0.047 in the test on R275C/beta4 and 0.0223 in the test on R275C/Slo1WT/beta2.

Consider `N=C(N)Cc1c(Cl)cccc1Cl`, for which the log fold change Tl+ flux was 0.017 in the test on F380Y; 0.00557 in the test on F380Y/beta1; -0.000365 with F380Y/beta2Delta; -0.0202 in the test on F380Y/beta4; -0.0432 in [1]; 0.0228 in the test on R275C. Besides, the log fold change Tl+ flux in the test with R275C/beta1 was 0.0441; with R275C/beta2Delta, 0.028; with R275C/beta4, 0.0274; in the test with R275C/Slo1WT/beta2 it was 0.00537.

For the compound `O=C1c2ccccc2C(=O)N1CNc1ccc(Oc2ccc(Cl)cc2)cc1`, the log fold change Tl+ flux in the test with F380Y was 0.0258; with F380Y/beta1, 0.986 (active); in the test on F380Y/beta2Delta it was 0.0357; with F380Y/beta4, 0.151 (active); in test [1], 0.327 (active); in the test with R275C it was 0.06. The log fold change Tl+ flux in the test on R275C/beta1 was 0.443 (active); in the test with R275C/beta2Delta, 0.0194; with R275C/beta4 it was 0.104 (active); with R275C/Slo1WT/beta2, 0.0127.

For `CC(C)(C)NC(=S)NNc1c(Cl)cncc1Cl`, the log fold change Tl+ flux with F380Y was -0.00302; with F380Y/beta1 it was -0.0136; in the test with F380Y/beta2Delta, -0.0137; with F380Y/beta4, -0.0352; in test [1], -0.035; in the test with R275C, 0.0328. Moreover, the log fold change Tl+ flux in the test with R275C/beta1 was 0.0635; in the test with R275C/beta2Delta it was 0.00425; with R275C/beta4, -0.00379; in the test with R275C/Slo1WT/beta2, 0.0133.

For the compound `COC(=O)c1cc(-c2nc(-c3ccc(Cl)cc3Cl)cs2)c(SC)s1`, the log fold change Tl+ flux in the test with F380Y is -0.0122; in the test on F380Y/beta1 it was -0.00509; in the test on F380Y/beta2Delta it was 0.0439; in the test with F380Y/beta4 it was 0.00731; in [1] it was 0.00703; in the test on R275C it was -0.00909. Also, the log fold change Tl+ flux with R275C/beta1 was -0.0387; in the test with R275C/beta2Delta it was 0.0331; in the test on R275C/beta4, -0.0197; in the test on R275C/Slo1WT/beta2, -0.00912.
